Compound activity as filed in PubChem BioAssay.
In the library only some 1.8% were active in any assay of this set; here they are far more common.
PfHsp40 yeast: compounds rescuing yeast from Plasmodium falciparum HSP40 toxicity. AID 504582. S. cerevisiae expressing PfHsp40, growth rescue, ATP luminescence. hit rate 0.68% among 340,000. growth rescue, % at 12.5 µM; in the data active means growth rescue above about 28%, passing the limit was not always enough;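 further: yeast W303a lacking pdr1 and pdr3 grown in galactose medium; growth measured after three days at 30 °C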
VHR inh abs: inhibitors of human VHR1 phosphatase (DUSP3) | P51452 | recombinant VHR phosphatase, pNPP absorbance | inhibition, % at 13.3 µM | hit rate 0.52% among 290,000; in the data active means inhibition above about 50%
Target sequence (P51452 whole entry, looked up): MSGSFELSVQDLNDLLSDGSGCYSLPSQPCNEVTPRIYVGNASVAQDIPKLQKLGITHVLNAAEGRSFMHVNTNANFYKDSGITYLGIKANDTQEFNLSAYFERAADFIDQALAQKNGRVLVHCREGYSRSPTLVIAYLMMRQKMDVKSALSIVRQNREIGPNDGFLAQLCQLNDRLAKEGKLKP
ugtP null kill: compounds lethal to S. aureus RN4220 ugtP deletion mutant; AID 1259309; growth inhibition, % (test concentration not listed); hit rate 0.54% among 330,000; OD600 growth, 16 h; in the data active means growth inhibition above about 68%;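 further: plate controls were untreated wells for no effect and antibiotic for full effect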
SSB-PriA inh: K. pneumoniae PriA-SSBct interaction inhibition | AlphaScreen SSBct-PriA binding, biotinylated peptide | inhibition, % at 33 µM | hit rate 0.6% among 430,000; in the data active means inhibition mostly above about 37%, no sharp cut-off; inactive means mostly below about 20%;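 further: plate controls were negative control peptide for no effect and reference peptide for full effect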
Mtb hypoxia rep: reduces hypoxia-regulated biosensor signal in M. tuberculosis | M. tuberculosis hypoxia-regulated fluorescent reporter, fluorescence | fluorescence inhibition, % (no concentration beside the values) | hit rate 0.1% among 300,000 | AID 1159583; in the data active means fluorescence inhibition mostly above about 23%, no sharp cut-off; inactive means mostly below about 17%
Sa RN4220 lethal: S. aureus RN4220 growth inhibition; hit rate 0.33% among 330,000; OD600, 16 h; inhibition, % (concentration not given with the values); in the data active means inhibition above about 85%;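 further: plate controls were untreated cells for no effect and reference antibiotic for full effect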
* marks the source's active call; other numbers are inactive results; . = not tested or not shown; + = active, no number; ! = not confirmed by another sample.

SMILES	PfHsp40 yeast	VHR inh abs	ugtP null kill	SSB-PriA inh	Mtb hypoxia rep	Sa RN4220 lethal
CCCCCOc1ccc(NC(=O)CSc2cccc3cccnc23)cc1	0.3	2.3	-0.3	78.8*	11.7	-10.4
CC1=C(C(=O)O)N2C(=O)C(NC(=O)CCCC(=O)O)C2SC1 (stereo unspecified)	-2.1	19.8	10.1	-17.0	-11.8	3.6
COc1ccc(-n2nnnc2CNC(=O)Nc2ccc(C(C)(C)C)cc2)cc1	.	.	.	1.0	.	.
FC(F)(F)c1cccc(NC(=S)NNC(=S)Nc2cccc(C(F)(F)F)c2)c1	.	34.2	.	.	.	.
O=C(CSc1ncnc2c1oc1ccccc12)c1cccs1	-0.6	32.1	-3.6	-1.2	9.0	10.8
CCCCCCCOC(=O)C1=C(C)Nc2ncnn2C1c1cccs1 (stereo unspecified)	1.7	2.0	-30.3	-14.9	16.1	1.2
OCCN1CCN(CC(O)COc2ccc(C34CC5CC(CC(C5)C3)C4)cc2)CC1 (stereo unspecified)	5.8	17.9	.	7.5	.	.
Oc1ccc(/C=N/Nc2ccc(C(F)(F)F)cn2)cc1	0.8	10.3	.	.	.	.
O=C1c2cccnc2-c2ncccc21	1.7	27.6	15.5	37.0*!	-0.7	16.6
Cc1ccc(C=NNc2ccc([N+](=O)[O-])cn2)cc1	36.3*	.	-11.2	-1.9	24.8	0.1
C#CCOCCOCCOCCNc1nc(N2CCN(C(=O)[C@H](Cc3cc4ccccc4[nH]3)n3cc([C@@H](N)C(C)CC)nn3)CC2)nc(N2CCN(C(=O)[C@H](CCCCN)n3cc([C@@H](N)CO)nn3)CC2)n1 (stereo partly specified)	.	39.2	-2.3	.	12.7	-12.1
CCOC(=O)N1CCN(C(=O)CCCN2C(=O)CSc3nc(C)cc(C)c32)CC1	-0.6	51.0*	4.2	-13.3	4.4	-10.9
Cc1cccnc1NC(=O)C1CC(=O)N(c2ccc3c(c2)OCCO3)C1 (stereo unspecified)	2.5	.	4.5	0.3	-3.2	4.6
Cc1cc(C(=O)Nc2nc(-c3ccccn3)cs2)on1	.	.	.	94.3*	.	.
Cc1sc(NC(=O)c2ccco2)c(C(c2ccccc2)N2CCC(C)CC2)c1C (stereo unspecified)	1.4	-5.8	+	-13.7	-13.7	84.6
Cc1c(C(=O)N/N=C/C(C)C)[nH]c2ccc([N+](=O)[O-])cc12	0.9	55.6*	.	.	.	.
Cc1cccc(-n2ncc3c(=O)n4c(nc32)SCC4CC(=O)Nc2nc(C)cs2)c1 (stereo unspecified)	.	.	.	0.0	.	.
O=C(c1ccc(-n2cccc2)cc1)N1CCS[C@H](c2ccccc2)CC1	.	.	.	35.0*	.	.
CN(CC(=O)N1CCCc2c1c(=O)oc1ccc(O)cc21)Cc1ccccc1	0.1	14.4	-6.5	-12.7	3.2	2.3
O=C(Cc1ccc(NC(=O)NCCOc2ccccc2)cc1)NCc1cccs1	.	.	.	-19.0	.	.
Nc1cc2nc3ccccc3oc-2cc1=O	375.6*	26.9	31.4	7.0	.	37.9
Cc1cc(S(=O)(=O)Nc2ccc3c(c2)N(C(=O)C2CC2)CCC3)ccc1F	.	.	.	-12.0	.	.
CCCN1CCN(C(=O)c2oc3c(Cl)cccc3c2C)CC1	1.8	56.2*	14.7	2.1	9.5	-0.5
Cc1ccc(C(=O)Nc2nc(-c3ccccn3)cs2)cc1S(=O)(=O)N1CCOCC1	0.1	.	-9.0	43.0*	4.1	11.3
Cc1nnc(NC(=O)CSc2nnc(Cc3cccn3C)n2-c2cccc(C)c2C)s1	.	9.4	7.2	.	0.9	10.4
SMILES	PfHsp40 yeast	VHR inh abs	ugtP null kill	SSB-PriA inh	Mtb hypoxia rep	Sa RN4220 lethal
CCOc1ccccc1OCCCC(=O)Nc1cccc(S(=O)(=O)N2CCOCC2)c1	0.7	.	3.5	3.2	26.3*	0.5
CC(C)CC(NC(=O)OCc1ccccc1)C(=O)NC(Cc1ccccc1)C(=O)CCl (stereo unspecified)	-0.2	.	.	-11.5	.	.
CC(C)c1noc(-c2ccnc(-n3cnc(C(=O)NCc4cccc(Cl)c4)c3)c2)n1	.	.	.	0.0	.	.
Cc1ccc(CSc2nnc(C(F)(F)F)n2Cc2ccc(F)cc2)cc1	38.3*	32.9	-3.5	-85.4	5.8	2.7
Cn1cccc(C(=O)N2CCCCC(c3ccc(Cl)cc3)C2)c1=O (stereo unspecified)	.	.	.	9.0	.	.
Cc1nnc(SCC2=C(C(=O)O)N3C(=O)C(NC(=O)Cn4cnnn4)C3SC2)s1 (stereo unspecified)	-1.8	17.3	100.3*	6.0	.	100.2*
Nc1c(Cl)cc(C2=NCCn3c2c2ccc([N+](=O)[O-])cc2[n+]3[O-])cc1Cl	4.9	.	62.7	19.2	44.5*	54.2
O=C(c1cc(-c2ccc3c(c2)OCO3)n[nH]1)N1CCCCC(c2ccc(F)cc2)C1 (stereo unspecified)	.	.	.	-18.0	.	.
COc1cc(C(=O)C(=O)c2ccc(O)c(OC)c2)ccc1O	-0.5	13.3	4.0	-18.8	3.8	5.8
CCCCc1ccc(-n2c(Cc3cccs3)n[nH]c2=S)cc1	304.9*	13.6	34.6	1.2	4.5	7.6
